Laboratory results published in article PMC8384837, “Expanding the binding specificity for RNA recognition by a PUF domain”.

Each sequence was assayed against PUM1 PUF domain R4-DYS (Homo sapiens, UniProt Q14671 828-1176, N971D;H972Y;Q975S) (assay: yeast three-hybrid, YBZ-1, SC-Leu-His + 0.5 mM 3-AT, 4 days). Settings: tags: N-Gal4 AD-HA kept; label: inside an RPR1-promoter hybrid RNA with tandem MS2 sites; ssRNA.
Summary of the method: (§1)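 The interaction score is the logarithmic change in variant frequency from input to selection. It uses log2, with a pseudocount of 1 for absent variants, and frequencies came from PCR-amplified, Illumina-sequenced repeat regions. The libraries were Pumilio-1 PUF domains randomized at the three base-contacting residues per repeat, co-expressed with matching RNA elements in strain YBZ-1 (LexA–MS2 coat fusion, HIS3 reporter). Plating lasted four days on SC-Leu (input) or SC-Leu-His + 0.5 mM 3-AT (selection).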

**Q.** How did the binding signal turn out when “GGCUAGAACUAGUGGAUCCCCCGGCGCCCGGCGGCUCGAGCCCGGGUAAGUGUACAUAGUCUGCAUGCCGCCGGGCGCCAUGCCUGCAGGUCGACUCUAGAAAACAUG” was run?
**A.** The binding signal was 5.76 log2 enrichment (interaction score).

**Q.** “GGCUAGAACUAGUGGAUCCCCCGGCGCCCGGCGGCUCGAGCCCGGGUAAGUGUAUAUAGUCUGCAUGCCGCCGGGCGCCAUGCCUGCAGGUCGACUCUAGAAAACAUG” was tested. Which binding signal did it give?
**A.** The binding signal was 7.01 log2 enrichment (interaction score).

**Q.** “GGCUAGAACUAGUGGAUCCCCCGGCGCCCGGCGGCUCGAGCCCGGGUAAGUGUAAAUAGUCUGCAUGCCGCCGGGCGCCAUGCCUGCAGGUCGACUCUAGAAAACAUG” was tested. Which binding signal did it give?
**A.** The binding signal was 4.45 log2 enrichment (interaction score).

Each sequence was assayed against PUM1 PUF domain R3-LWL (Homo sapiens, UniProt Q14671 828-1176, C935L;R936W;Q939L) in the same assay as above. Settings: tags: N-Gal4 AD-HA kept; label: inside an RPR1-promoter hybrid RNA with tandem MS2 sites; ssRNA.
Summary of the method: as §1

**Q.** How did the binding signal turn out when “GGCUAGAACUAGUGGAUCCCCCGGCGCCCGGCGGCUCGAGCCCGGGUAAGUGUAAUUAGUCUGCAUGCCGCCGGGCGCCAUGCCUGCAGGUCGACUCUAGAAAACAUG” was run?
**A.** The binding signal was 4.13 log2 enrichment (interaction score).

**Q.** “GGCUAGAACUAGUGGAUCCCCCGGCGCCCGGCGGCUCGAGCCCGGGUAAGUGUAAGUAGUCUGCAUGCCGCCGGGCGCCAUGCCUGCAGGUCGACUCUAGAAAACAUG” was tested. Which binding signal did it give?
**A.** The binding signal was 4.64 log2 enrichment (interaction score).

**Q.** “GGCUAGAACUAGUGGAUCCCCCGGCGCCCGGCGGCUCGAGCCCGGGUAAGUGUAAAUAGUCUGCAUGCCGCCGGGCGCCAUGCCUGCAGGUCGACUCUAGAAAACAUG” was tested. Which binding signal did it give?
**A.** Its binding signal is 2.69 log2 enrichment (interaction score).

Each sequence was assayed against PUM1 PUF domain R3-APR (Homo sapiens, UniProt Q14671 828-1176, C935A;R936P;Q939R) in the same assay as above. Settings: tags: N-Gal4 AD-HA kept; label: inside an RPR1-promoter hybrid RNA with tandem MS2 sites; ssRNA.
Summary of the method: as §1

**Q.** “GGCUAGAACUAGUGGAUCCCCCGGCGCCCGGCGGCUCGAGCCCGGGUAAGUGUAAUUAGUCUGCAUGCCGCCGGGCGCCAUGCCUGCAGGUCGACUCUAGAAAACAUG” was tested. Which binding signal did it give?
**A.** Its binding signal is 2.28 log2 enrichment (interaction score).

**Q.** For “GGCUAGAACUAGUGGAUCCCCCGGCGCCCGGCGGCUCGAGCCCGGGUAAGUGUAAGUAGUCUGCAUGCCGCCGGGCGCCAUGCCUGCAGGUCGACUCUAGAAAACAUG”, which binding signal is on record?
**A.** The binding signal was 1.67 log2 enrichment (interaction score).

**Q.** For “GGCUAGAACUAGUGGAUCCCCCGGCGCCCGGCGGCUCGAGCCCGGGUAAGUGUAAAUAGUCUGCAUGCCGCCGGGCGCCAUGCCUGCAGGUCGACUCUAGAAAACAUG”, which binding signal is on record?
**A.** The binding signal was 2.66 log2 enrichment (interaction score).

Each sequence was assayed against PUM1 PUF domain R3-GRC (Homo sapiens, UniProt Q14671 828-1176, C935G;Q939C) in the same assay as above. Settings: tags: N-Gal4 AD-HA kept; label: inside an RPR1-promoter hybrid RNA with tandem MS2 sites; ssRNA.
Summary of the method: as §1

**Q.** “GGCUAGAACUAGUGGAUCCCCCGGCGCCCGGCGGCUCGAGCCCGGGUAAGUGUAAUUAGUCUGCAUGCCGCCGGGCGCCAUGCCUGCAGGUCGACUCUAGAAAACAUG” was tested. Which binding signal did it give?
**A.** The binding signal was 1.22 log2 enrichment (interaction score).

**Q.** For “GGCUAGAACUAGUGGAUCCCCCGGCGCCCGGCGGCUCGAGCCCGGGUAAGUGUAAGUAGUCUGCAUGCCGCCGGGCGCCAUGCCUGCAGGUCGACUCUAGAAAACAUG”, which binding signal is on record?
**A.** Its binding signal is 0.66 log2 enrichment (interaction score).

**Q.** With “GGCUAGAACUAGUGGAUCCCCCGGCGCCCGGCGGCUCGAGCCCGGGUAAGUGUAAAUAGUCUGCAUGCCGCCGGGCGCCAUGCCUGCAGGUCGACUCUAGAAAACAUG” as the sequence, how does the binding signal read?
**A.** Its binding signal is 3.23 log2 enrichment (interaction score).

Each sequence was assayed against PUM1 PUF domain R1-RRE (Homo sapiens, UniProt Q14671 828-1176, S863R;Q867E) in the same assay as above. Settings: tags: N-Gal4 AD-HA kept; label: inside an RPR1-promoter hybrid RNA with tandem MS2 sites; ssRNA.
Summary of the method: as §1

**Q.** “GGCUAGAACUAGUGGAUCCCCCGGCGCCCGGCGGCUCGAGCCCGGGUAAGUGUAAAUUGUCUGCAUGCCGCCGGGCGCCAUGCCUGCAGGUCGACUCUAGAAAACAUG” was tested. Which binding signal did it give?
**A.** Its binding signal is 2.91 log2 enrichment (interaction score).

**Q.** For “GGCUAGAACUAGUGGAUCCCCCGGCGCCCGGCGGCUCGAGCCCGGGUAAGUGUAAAUCGUCUGCAUGCCGCCGGGCGCCAUGCCUGCAGGUCGACUCUAGAAAACAUG”, which binding signal is on record?
**A.** Its binding signal is 3.92 log2 enrichment (interaction score).

**Q.** With “GGCUAGAACUAGUGGAUCCCCCGGCGCCCGGCGGCUCGAGCCCGGGUAAGUGUAAAUGGUCUGCAUGCCGCCGGGCGCCAUGCCUGCAGGUCGACUCUAGAAAACAUG” as the sequence, how does the binding signal read?
**A.** Its binding signal is 2.12 log2 enrichment (interaction score).
